Experimental data taken from paper PMC7862700, “An all-to-all approach to the identification of sequence-specific readers for epigenetic DNA modifications on cytosine”.

What was measured:
Test in all cases: DAPPL (digital affinity profiling via proximity ligation, sequencing); 10 mM Tris-HCl pH 7.5, 50 mM NaCl, 1 mM DTT, 4% glycerol, room temperature, 30 min; GST-TFs on glutathione beads, 16-mer random dsDNA library, 0.1% formaldehyde crosslink after washing; high values mean tight binding
Settings in all cases: protein: recombinant; tags: N-terminal GST; dsDNA, one strand shown
ERF = target: T1, ERF (Homo sapiens, UniProt P50548 1-548)
T1 sequence: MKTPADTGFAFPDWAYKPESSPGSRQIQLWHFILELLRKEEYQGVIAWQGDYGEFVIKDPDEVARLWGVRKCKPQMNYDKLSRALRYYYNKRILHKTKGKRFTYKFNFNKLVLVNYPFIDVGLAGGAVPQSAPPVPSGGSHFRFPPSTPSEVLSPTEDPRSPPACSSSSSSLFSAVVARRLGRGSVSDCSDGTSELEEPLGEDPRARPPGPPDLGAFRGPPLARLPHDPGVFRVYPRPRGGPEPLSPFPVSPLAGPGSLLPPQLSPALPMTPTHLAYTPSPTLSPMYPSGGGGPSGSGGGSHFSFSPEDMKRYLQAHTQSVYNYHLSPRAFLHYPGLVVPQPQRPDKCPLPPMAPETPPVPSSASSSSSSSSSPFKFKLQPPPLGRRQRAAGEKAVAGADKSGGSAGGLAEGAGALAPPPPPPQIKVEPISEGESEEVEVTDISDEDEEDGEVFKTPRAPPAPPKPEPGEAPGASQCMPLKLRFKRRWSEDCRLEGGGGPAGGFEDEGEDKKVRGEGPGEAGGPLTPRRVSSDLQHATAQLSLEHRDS
Procedure, shortened: (§1)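 The binding signal reported is, for every hexamer, its read frequency for a factor over its read frequency for the tag-only sample. Reads came from pools of yeast-expressed, GST-fused human transcription factors on glutathione beads, barcoded with DNA and mixed with that sample, which were incubated with 200 nmole of a random double-stranded 16-mer DNA library in Tris/NaCl/DTT/glycerol buffer at room temperature for 30 min. After washing, the pools were crosslinked with 0.1% formaldehyde, proximity-ligated with BsaI/T4 ligase for 1 h at 37 °C, PCR-amplified and sequenced on an Illumina NextSeq500.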

ETV3L = target: T2, ETV3L (Homo sapiens, UniProt Q6ZN32 1-361)
T2 sequence: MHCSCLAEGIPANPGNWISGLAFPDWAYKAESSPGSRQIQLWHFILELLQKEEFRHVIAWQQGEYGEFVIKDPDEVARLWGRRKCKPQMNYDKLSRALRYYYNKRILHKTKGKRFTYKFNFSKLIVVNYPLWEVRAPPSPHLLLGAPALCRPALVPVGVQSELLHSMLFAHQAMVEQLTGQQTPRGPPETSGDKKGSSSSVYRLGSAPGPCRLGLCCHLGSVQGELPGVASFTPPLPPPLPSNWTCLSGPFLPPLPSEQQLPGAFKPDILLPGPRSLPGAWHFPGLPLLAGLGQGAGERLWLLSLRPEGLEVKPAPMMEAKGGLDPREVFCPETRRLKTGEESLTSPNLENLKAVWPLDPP
Procedure, shortened: as §1

ETS2 = target: T3, ETS2 (Homo sapiens, UniProt P15036 1-469)
T3 sequence: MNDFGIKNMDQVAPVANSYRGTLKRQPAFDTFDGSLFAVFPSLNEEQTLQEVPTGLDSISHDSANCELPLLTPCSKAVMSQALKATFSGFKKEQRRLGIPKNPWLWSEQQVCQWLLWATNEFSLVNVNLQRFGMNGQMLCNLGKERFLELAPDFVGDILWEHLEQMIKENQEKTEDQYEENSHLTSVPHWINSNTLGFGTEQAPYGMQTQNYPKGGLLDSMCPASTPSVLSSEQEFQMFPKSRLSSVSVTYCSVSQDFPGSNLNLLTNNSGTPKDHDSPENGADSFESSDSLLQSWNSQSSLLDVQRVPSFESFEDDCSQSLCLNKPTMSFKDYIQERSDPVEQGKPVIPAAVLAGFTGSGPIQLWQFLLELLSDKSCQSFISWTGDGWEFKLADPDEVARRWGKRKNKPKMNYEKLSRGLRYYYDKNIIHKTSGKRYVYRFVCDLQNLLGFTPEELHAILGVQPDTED
Procedure, shortened: as §1

SPDEF = target: T4, SPDEF (Homo sapiens, UniProt O95238 1-335)
T4 sequence: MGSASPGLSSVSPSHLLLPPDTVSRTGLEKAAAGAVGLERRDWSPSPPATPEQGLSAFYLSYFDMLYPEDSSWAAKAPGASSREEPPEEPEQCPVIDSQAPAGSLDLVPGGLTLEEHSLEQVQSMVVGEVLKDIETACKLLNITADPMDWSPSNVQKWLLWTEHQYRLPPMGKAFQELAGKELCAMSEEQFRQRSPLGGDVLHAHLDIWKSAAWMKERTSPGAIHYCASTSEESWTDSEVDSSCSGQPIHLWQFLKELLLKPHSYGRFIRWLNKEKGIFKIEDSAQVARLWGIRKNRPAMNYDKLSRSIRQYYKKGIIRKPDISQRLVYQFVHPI
Procedure, shortened: as §1

ETV7 = target: T5, ETV7 (Homo sapiens, UniProt Q9Y603 1-341)
T5 sequence: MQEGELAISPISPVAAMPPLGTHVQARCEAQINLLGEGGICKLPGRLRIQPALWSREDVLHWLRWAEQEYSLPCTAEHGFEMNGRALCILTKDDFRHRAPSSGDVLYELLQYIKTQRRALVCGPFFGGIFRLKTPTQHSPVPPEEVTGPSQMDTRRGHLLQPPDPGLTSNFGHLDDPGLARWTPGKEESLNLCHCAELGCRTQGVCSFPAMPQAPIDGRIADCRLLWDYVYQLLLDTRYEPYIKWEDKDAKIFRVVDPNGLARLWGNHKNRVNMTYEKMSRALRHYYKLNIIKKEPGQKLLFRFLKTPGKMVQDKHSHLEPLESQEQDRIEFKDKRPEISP
Procedure, shortened: as §1

ELF5 = target: T6, ELF5 (Homo sapiens, UniProt Q9UKW6-2 1-255)
T6 sequence: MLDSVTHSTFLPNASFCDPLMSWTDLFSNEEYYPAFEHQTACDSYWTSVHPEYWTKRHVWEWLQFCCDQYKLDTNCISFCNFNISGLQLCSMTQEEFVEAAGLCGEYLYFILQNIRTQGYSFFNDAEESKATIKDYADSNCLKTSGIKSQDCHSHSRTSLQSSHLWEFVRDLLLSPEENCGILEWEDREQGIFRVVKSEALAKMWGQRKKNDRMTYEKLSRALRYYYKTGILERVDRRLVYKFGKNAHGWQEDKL
Procedure, shortened: as §1

ETV3 = target: T7, ETV3 (Homo sapiens, UniProt P41162-2 1-143)
T7 sequence: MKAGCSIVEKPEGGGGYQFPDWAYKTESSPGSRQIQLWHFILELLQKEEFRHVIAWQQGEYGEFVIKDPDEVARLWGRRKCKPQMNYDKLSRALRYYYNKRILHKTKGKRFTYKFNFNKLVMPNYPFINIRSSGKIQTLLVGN
Procedure, shortened: as §1

ETV6 = ETV6 (Homo sapiens, UniProt P41212 1-452)
ETV6, sequence (P41212 whole entry): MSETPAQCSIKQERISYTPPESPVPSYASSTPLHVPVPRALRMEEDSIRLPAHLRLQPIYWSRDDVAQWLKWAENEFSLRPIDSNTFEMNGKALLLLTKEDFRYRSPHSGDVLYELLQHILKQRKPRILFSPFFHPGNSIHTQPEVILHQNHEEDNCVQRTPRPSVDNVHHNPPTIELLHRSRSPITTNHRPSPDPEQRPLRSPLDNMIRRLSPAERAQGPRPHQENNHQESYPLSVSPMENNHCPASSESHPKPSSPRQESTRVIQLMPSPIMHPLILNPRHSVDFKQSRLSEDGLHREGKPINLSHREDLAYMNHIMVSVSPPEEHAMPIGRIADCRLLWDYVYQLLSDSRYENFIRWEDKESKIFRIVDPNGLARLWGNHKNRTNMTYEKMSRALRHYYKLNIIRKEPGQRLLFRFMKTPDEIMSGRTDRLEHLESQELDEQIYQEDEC
Procedure, shortened: as §1

With ACCCCC the binding signal (ERF) was 1.08 fold enrichment (6-mer frequency, TF over GST control), the binding signal (ETV3L) was 1.16 fold enrichment (6-mer frequency, TF over GST control) and the binding signal (ETS2) was 1.15 fold enrichment (6-mer frequency, TF over GST control). For the same sequence, the binding signal (SPDEF) was 1.1 fold enrichment (6-mer frequency, TF over GST control), the binding signal (ETV7) was 1.08 fold enrichment (6-mer frequency, TF over GST control) and the binding signal (ELF5) was 1.12 fold enrichment (6-mer frequency, TF over GST control). For the same sequence, the binding signal (ETV3) was 1.21 fold enrichment (6-mer frequency, TF over GST control) and the binding signal (ETV6) was 1.06 fold enrichment (6-mer frequency, TF over GST control).
TTCCAG was tested, and the binding signal (ERF) was 1.09 fold enrichment (6-mer frequency, TF over GST control), the binding signal (ETV3L) was 1.09 fold enrichment (6-mer frequency, TF over GST control) and the binding signal (ETS2) was 1.12 fold enrichment (6-mer frequency, TF over GST control). For the same sequence, the binding signal (SPDEF) was 1.04 fold enrichment (6-mer frequency, TF over GST control), the binding signal (ETV7) was 1.16 fold enrichment (6-mer frequency, TF over GST control) and the binding signal (ELF5) was 1.18 fold enrichment (6-mer frequency, TF over GST control). For the same sequence, the binding signal (ETV3) was 1.06 fold enrichment (6-mer frequency, TF over GST control) and the binding signal (ETV6) was 1.15 fold enrichment (6-mer frequency, TF over GST control).
For TCTGTC, the binding signal (ERF) was 1.31 fold enrichment (6-mer frequency, TF over GST control), the binding signal (ETV3L) was 1.19 fold enrichment (6-mer frequency, TF over GST control) and the binding signal (ETS2) was 1.23 fold enrichment (6-mer frequency, TF over GST control). The binding signal (SPDEF) was 1.15 fold enrichment (6-mer frequency, TF over GST control), the binding signal (ETV7) was 1.14 fold enrichment (6-mer frequency, TF over GST control) and the binding signal (ELF5) was 1.16 fold enrichment (6-mer frequency, TF over GST control). For the same sequence, the binding signal (ETV3) was 1.05 fold enrichment (6-mer frequency, TF over GST control) and the binding signal (ETV6) was 1.23 fold enrichment (6-mer frequency, TF over GST control).
In the case of CACTGT, the binding signal (ERF) is reported as 1.16 fold enrichment (6-mer frequency, TF over GST control), the binding signal (ETV3L) is reported as 1.09 fold enrichment (6-mer frequency, TF over GST control) and the binding signal (ETS2) is reported as 1.13 fold enrichment (6-mer frequency, TF over GST control). The binding signal (SPDEF) was 1.11 fold enrichment (6-mer frequency, TF over GST control), the binding signal (ETV7) was 1.13 fold enrichment (6-mer frequency, TF over GST control) and the binding signal (ELF5) was 1.12 fold enrichment (6-mer frequency, TF over GST control). For the same sequence, the binding signal (ETV3) was 1.12 fold enrichment (6-mer frequency, TF over GST control) and the binding signal (ETV6) was 1.05 fold enrichment (6-mer frequency, TF over GST control).
With AAGTGG the binding signal (ERF) was 1.24 fold enrichment (6-mer frequency, TF over GST control), the binding signal (ETV3L) was 1.17 fold enrichment (6-mer frequency, TF over GST control) and the binding signal (ETS2) was 1.19 fold enrichment (6-mer frequency, TF over GST control). The binding signal (SPDEF) was 1.06 fold enrichment (6-mer frequency, TF over GST control), the binding signal (ETV7) was 1.31 fold enrichment (6-mer frequency, TF over GST control) and the binding signal (ELF5) was 1.24 fold enrichment (6-mer frequency, TF over GST control). For the same sequence, the binding signal (ETV3) was 1.23 fold enrichment (6-mer frequency, TF over GST control) and the binding signal (ETV6) was 1.3 fold enrichment (6-mer frequency, TF over GST control).
With GTTGCA the binding signal (ERF) was 1.13 fold enrichment (6-mer frequency, TF over GST control), the binding signal (ETV3L) was 1.19 fold enrichment (6-mer frequency, TF over GST control) and the binding signal (ETS2) was 1.17 fold enrichment (6-mer frequency, TF over GST control). For the same sequence, the binding signal (SPDEF) was 1.17 fold enrichment (6-mer frequency, TF over GST control), the binding signal (ETV7) was 1.15 fold enrichment (6-mer frequency, TF over GST control) and the binding signal (ELF5) was 1.1 fold enrichment (6-mer frequency, TF over GST control). The binding signal (ETV3) was 1.14 fold enrichment (6-mer frequency, TF over GST control) and the binding signal (ETV6) was 1.11 fold enrichment (6-mer frequency, TF over GST control).
With GGAACA the binding signal (ERF) was 1.01 fold enrichment (6-mer frequency, TF over GST control), the binding signal (ETV3L) was 1.07 fold enrichment (6-mer frequency, TF over GST control) and the binding signal (ETS2) was 1.08 fold enrichment (6-mer frequency, TF over GST control). The binding signal (SPDEF) was 1.15 fold enrichment (6-mer frequency, TF over GST control), the binding signal (ETV7) was 1.03 fold enrichment (6-mer frequency, TF over GST control) and the binding signal (ELF5) was 1.28 fold enrichment (6-mer frequency, TF over GST control). The binding signal (ETV3) was 1.14 fold enrichment (6-mer frequency, TF over GST control) and the binding signal (ETV6) was 1.02 fold enrichment (6-mer frequency, TF over GST control).
With CCCTCC the binding signal (ERF) was 1.58 fold enrichment (6-mer frequency, TF over GST control), the binding signal (ETV3L) was 1.31 fold enrichment (6-mer frequency, TF over GST control) and the binding signal (ETS2) was 1.51 fold enrichment (6-mer frequency, TF over GST control). For the same sequence, the binding signal (SPDEF) was 1.36 fold enrichment (6-mer frequency, TF over GST control), the binding signal (ETV7) was 1.37 fold enrichment (6-mer frequency, TF over GST control) and the binding signal (ELF5) was 1.34 fold enrichment (6-mer frequency, TF over GST control). The binding signal (ETV3) was 1.39 fold enrichment (6-mer frequency, TF over GST control) and the binding signal (ETV6) was 1.4 fold enrichment (6-mer frequency, TF over GST control).
In the case of CGATAC, the binding signal (ERF) is reported as 1.2 fold enrichment (6-mer frequency, TF over GST control), the binding signal (ETV3L) is reported as 1.18 fold enrichment (6-mer frequency, TF over GST control) and the binding signal (ETS2) is reported as 1.19 fold enrichment (6-mer frequency, TF over GST control). The binding signal (SPDEF) was 1.29 fold enrichment (6-mer frequency, TF over GST control), the binding signal (ETV7) was 1.02 fold enrichment (6-mer frequency, TF over GST control) and the binding signal (ELF5) was 1.1 fold enrichment (6-mer frequency, TF over GST control). The binding signal (ETV3) was 1.15 fold enrichment (6-mer frequency, TF over GST control) and the binding signal (ETV6) was 1.09 fold enrichment (6-mer frequency, TF over GST control).
